Screening data: PubChem, National Center for Advancing Translational Sciences (NCATS)
HttQ103 aggreg: qHTS Multiplex Assay to Identify Dual Action Probes in a Cell Model of Huntington: Aggregate Formation (GFP); PC12 HttQ103-GFP aggregates, Acumen cytometry, 40 h; Potency, µM (titrated, usually from 46.1 µM), for inactives: top-dose activity change, negative = inhibition, actives largely listed as inhibitors; 220,000 tested, 1.1% active; AID 1688, 2009; note: potency is the fitted concentration of half-maximal effect; % is set by controls: 0 for no effect and ±100 for the full control effect; nearly all actives have a fitted effect of over 60% in size
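Read-out: GFP aggregate count by laser scanning cytometer (488 nm excitation, 500-530 nm emission, 1–25 µm objects >6 SD above background). Cells: PC12, inducible HTTex1-Q103-GFP, 100 nM tebufenozide; compounds titrated.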
HTT ATP protect: qHTS Multiplex Assay to Identify Dual Action Probes in a Cell Model of Huntington: Cytoprotection (ATP) | PC12 HTT-Q103 induced, cytoprotection, ATP luminescence, 40 h | Potency, µM (top dose mostly 56.4 µM), for the others: cytoprotection (ATP increase), actives largely listed as activators | 230,000 tested, 0.14% active; note: potency is the fitted concentration of half-maximal effect; % of control where 0% means no effect; nearly all actives have a fitted effect of over 45% in size
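PC12 cells with ecdysone-inducible HTT exon 1 Q103-GFP, induced with 100 nM tebufenozide and co-treated with library compounds in a dose series (1536-well, 1500 cells/well). Cytoprotection read as ATP content by ATPlite luminescence.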
IMPase Li cell: qHTS Assay for Identifying the Cell-Membrane Permeable IMPase Inhibitors: Potentiation with Lithium; CHO-M1 cells, IP1 TR-FRET (IP-One), carbachol + lithium; Potency, µM (top dose mostly 59.4 µM), inactives show at the highest dose activity, negative = IMPase inhibition, usual class: inhibitors; 210,000 tested, 0.35% active;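 note: IP1 builds up when IMPase is blocked and the TR-FRET signal falls; potency is the fitted concentration of half-maximal effect; plate controls were basal vehicle for no effect and high inhibitor control for full effect; nearly all actives have a fitted effect of over 50% in size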
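Readout is a homogeneous TR-FRET IP1 immunoassay (Ex 320, Em 665 and 620), where raised cytosolic IP1 lowers signal. Cells were CHO-M1 treated 30 min at 37C with test compounds plus a little lithium; AC50 values came from Hill-equation fitting.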
PNC inhibitor: High Content Assay for Compounds that inhibit the Assembly of the Perinucleolar Compartment; PC3M PTB-GFP, PNC prevalence imaging, 16 h; stronger effect = lower value; activity change (PNC), negative = inhibition, % at 10 µM; 140,000 tested, 3.1% active;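 active = readout at or below -70, meaning at least 70% loss of cells showing the perinucleolar compartment, a nuclear body marking cancer cells; inconclusive = readout between -30 and a set limit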;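 note: plate controls were DMSO wells for no effect and camptothecin positive control wells for full effect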
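Compounds are pinned in duplicate onto adhered PC3M cells stably expressing GFP-tagged PTB and incubated 16 h at 37 C. Cells are then fixed, nuclei stained with Hoechst, and PNC-positive cells counted.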
IMPase cell inh: qHTS Assay for Identifying the Cell-Membrane Permeable IMPase Inhibitors. CHO-M1 cells, IP1 accumulation, HTRF TR-FRET ratio. inhibition (IP1 accumulation), % at 46.1 µM. AID 901, 2007. 120,000 tested, under 10 active. Inositol monophosphatase 1 (Rattus norvegicus), P97697; active = well fitted curve in the direction sought with a large enough effect in the signal ratio, not every such curve was filed as active; inconclusive = small, poorly fitted or top-dose-only effect, or a change in a side signal; inactive = no such curve, though single readings can be large or run the other way; the % refers to the signal ratio;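 note: cells stimulated with carbachol in lithium chloride buffer; plate controls were DMSO basal wells for no effect and reference inhibitor wells for full effect; higher means more IMPase inhibition seen as more IP1 and lower FRET ratio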
Target sequence (P97697 whole entry, looked up): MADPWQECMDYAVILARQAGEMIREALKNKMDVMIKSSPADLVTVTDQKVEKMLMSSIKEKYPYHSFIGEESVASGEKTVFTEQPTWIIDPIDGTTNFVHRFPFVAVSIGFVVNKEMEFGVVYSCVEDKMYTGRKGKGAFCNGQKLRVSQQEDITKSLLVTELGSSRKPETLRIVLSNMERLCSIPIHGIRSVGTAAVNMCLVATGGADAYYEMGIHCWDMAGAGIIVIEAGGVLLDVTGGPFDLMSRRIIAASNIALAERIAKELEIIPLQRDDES
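The IP-One HTRF competitive assay in carbachol-stimulated CHO-M1 cells quantifies cellular IP1. Compounds spanned up to 46 uM final, and activity is expressed as AC50 from concentration-response fits of the ratio and donor data.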
NPSR antagonist: qHTS Assay for Antagonists of the Neuropeptide S Receptor: cAMP Signal Transduction | Q6W5P4 | CHO-NPSR cells, cAMP TR-FRET, antagonist mode | Potency, µM (doses to about 38.3 µM), without a hit: top-dose activity change, negative = inhibition, usual class: inhibitors | 220,000 tested, 1% active | AID 1461, 2008; note: potency is the fitted concentration of half-maximal effect; % is set by controls: 0 for no effect and ±100 for the full control effect; nearly all actives have a fitted effect of over 50% in size
Target sequence (Q6W5P4 whole entry, looked up): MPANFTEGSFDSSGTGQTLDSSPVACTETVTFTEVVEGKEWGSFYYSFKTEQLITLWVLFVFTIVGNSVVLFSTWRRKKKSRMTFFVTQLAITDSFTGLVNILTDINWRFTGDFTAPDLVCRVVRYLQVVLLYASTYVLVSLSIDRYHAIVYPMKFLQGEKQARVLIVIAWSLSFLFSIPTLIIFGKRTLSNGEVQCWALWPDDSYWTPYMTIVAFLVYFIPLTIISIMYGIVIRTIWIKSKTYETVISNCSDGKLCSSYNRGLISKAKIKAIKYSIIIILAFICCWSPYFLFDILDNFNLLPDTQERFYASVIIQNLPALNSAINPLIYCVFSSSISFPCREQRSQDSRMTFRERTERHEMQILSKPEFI
* marks the source's active call; other numbers are inactive results; ! = repeats disagree; [ ] = another dose, or the depositor's remark. Only some compounds are listed: those with a hit (about 3.4% of all), similar ones and a draw of the others. Unless noted, calls come from the whole dose curve; as a rule, active = well fitted curve in the direction sought with a large enough effect; inconclusive = small, poorly fitted or top-dose-only effect, or another doubt; inactive = no such curve, though single readings can be large; an effect the other way counts as inactive or inconclusive.

Screening Cc1cccc(NC(=S)N/N=C/C(C)c2ccccc2)c1C (stereo not drawn) returned HttQ103 aggreg 1%, HTT ATP protect -5%, IMPase Li cell 6% and NPSR antagonist -29%.
Screening CC1CCCN(C(=O)CCc2ccccc2)C1 (stereo not drawn) returned HttQ103 aggreg 12%, IMPase Li cell 0%, PNC inhibitor -97* and NPSR antagonist 6%.
O=C1CC(=O)N(CCc2ccccc2)C(=O)N1CCc1ccccc1 was read as HttQ103 aggreg 0.4µM*, HTT ATP protect -9%[0.074 µM], IMPase Li cell 19%[38.3 µM], PNC inhibitor inconclusive, IMPase cell inh -3 and NPSR antagonist -13%[46.1 µM].
Screening CCOC(=O)c1sc(NC(=O)c2ccc(Cl)s2)cc1C returned HttQ103 aggreg -15%, HTT ATP protect -8%[10 µM], IMPase Li cell -2%[38.3 µM], PNC inhibitor 19, IMPase cell inh 9 and NPSR antagonist -8%[46.1 µM].
For COc1cccc(C(=O)COC(=O)c2n[nH]c(=O)c3ccccc23)c1 the results were HttQ103 aggreg 2%, HTT ATP protect -8%, IMPase Li cell 0% and NPSR antagonist 14%.
`CCOc1cccc2c1OC1(C)CC2NC(=O)N1c1ccc(OC)cc1` (stereo not drawn) gave HttQ103 aggreg -11%, HTT ATP protect 20%[10 µM], IMPase Li cell -5%, PNC inhibitor -82*, IMPase cell inh 25 and NPSR antagonist -2%[46.1 µM].
COc1ccc(NC(=O)c2ccc3c(c2)NC(=O)CS3)cc1S(=O)(=O)Nc1ccc(Br)cc1 was read as HttQ103 aggreg 18µM*, HTT ATP protect -132%, IMPase Li cell -5% and NPSR antagonist -19%.
Screening Cc1ccc2nc3c(cc(C#N)c(=O)n3CCN3CCOCC3)c(=O)n2c1 returned HttQ103 aggreg 15%, HTT ATP protect -1%, PNC inhibitor -122*, IMPase cell inh 17 and NPSR antagonist 1%[46.1 µM].
Screening O=C(c1csnn1)N1CCC[C@@]2(CCN(c3ccccc3)C2)C1 returned HTT ATP protect -37% and IMPase Li cell 7%.
Screening O=c1c(-c2ccccc2)nc2cnc(Oc3ccccc3)nc2n1Cc1cccs1 returned HTT ATP protect -39% and IMPase Li cell 8%.
Screening Cc1ccccc1OCc1nc2ccccc2c(=O)n1/N=C/c1c[nH]c2ccccc12 returned HttQ103 aggreg -1%, HTT ATP protect -6%[10 µM], IMPase Li cell 11%, PNC inhibitor -123* and NPSR antagonist -51%.
CC(=O)NCCNc1nc(-c2ccc(N(C)C)cc2)nc2ccccc12 was read as HTT ATP protect -38% and IMPase Li cell 14%.
Brc1ccc(-c2nc(-c3ccncc3)no2)o1 was read as HttQ103 aggreg 3%, HTT ATP protect -26%[0.074 µM], IMPase Li cell -8%[38.3 µM], PNC inhibitor -89*, IMPase cell inh -5 and NPSR antagonist -3%[46.1 µM].
CC1=CC(C)(C)Nc2ccc(OC(=O)CN3C(=O)c4ccccc4C3=O)cc21 was read as HttQ103 aggreg inconclusive, IMPase Li cell 8%, PNC inhibitor -25 and NPSR antagonist 7.9µM*.
Screening COc1ccc(C[C@@H]2C(=O)N[C@H](C)C(=O)N(C)[C@@H]3Cc4ccc(cc4)Oc4cc(ccc4O)C[C@H](C(=O)N[C@@H](C)C(=O)N[C@H](C)C(=O)N2C)N(C)C3=O)cc1 returned HTT ATP protect -86%[10 µM] and IMPase Li cell 11%.
Screening Cc1ccc(CC(=O)Nc2nc3c(s2)CCCC3)cc1 returned HttQ103 aggreg -24%, HTT ATP protect 4%, IMPase Li cell 25%[38.3 µM], PNC inhibitor -100*, IMPase cell inh 2 and NPSR antagonist -11%[46.1 µM].
For COc1cccc(-n2nnc3c(=O)n(Cc4ccc(C)cc4)cnc32)c1 the results were HttQ103 aggreg -7%, HTT ATP protect -27%[0.074 µM], IMPase Li cell 3%[38.3 µM], PNC inhibitor 13, IMPase cell inh -1 and NPSR antagonist -18%[46.1 µM].
`CS(=O)(=O)NNC(=O)CN1C(=O)C2C3C=CC(C3)C2C1=O` (stereo not drawn) gave HttQ103 aggreg 0.032µM*, HTT ATP protect -15%, IMPase Li cell -5% and NPSR antagonist 25%.
For Cc1[nH]c2ccccc2c1/C=N/NC(=O)C1CC1(c1ccccc1)c1ccccc1 (stereo not drawn) the results were HttQ103 aggreg 13µM*, HTT ATP protect 8%[10 µM], IMPase Li cell 15%, PNC inhibitor -110* and NPSR antagonist -38%.
Screening CCOC(=O)c1nn(-c2ccc(F)cc2)c2nc(-c3ccccc3)c(C#N)c(=O)n12 returned HttQ103 aggreg 12%, IMPase Li cell 1%, PNC inhibitor -10 and NPSR antagonist -30%.
CC(=O)OCC1OC(C#CCCc2ccccc2)C=CC1OC(C)=O (stereo not drawn) was read as HTT ATP protect -1%[10 µM].
For COc1ccc(-c2[nH]c(-c3ccccc3)nc2SCC(=O)Nc2nccs2)cc1 the results were HttQ103 aggreg 12%, IMPase Li cell -1%, PNC inhibitor -98* and NPSR antagonist 13%.
For COc1ccc(CNc2ccc(Br)cc2)cc1 the results were HttQ103 aggreg -4%[9.22 µM], HTT ATP protect 25%[10 µM], IMPase Li cell 12% and NPSR antagonist -44%.
`Cc1nc2ccccc2c(=O)n1CC(=O)N1CCOCC1` gave HttQ103 aggreg -3%, HTT ATP protect 20%[10 µM], IMPase Li cell 14%[38.3 µM], PNC inhibitor -85*, IMPase cell inh -5 and NPSR antagonist -10%[46.1 µM].
For Cc1ccc(NC2=C/C(=N/S(=O)(=O)c3cccs3)c3ccccc3C2=O)cc1C the results were HttQ103 aggreg inconclusive, IMPase Li cell 22%, PNC inhibitor -5 and NPSR antagonist -7%.
